The text below walks through data of PubChem BioAssay AID504652 (National Center for Advancing Translational Sciences (NCATS), 2011).

Molecules are shown by their SMILES. Among all 360,000 compounds or so, about 11,000 (3.1%) were called active. Cut-off read from the data, not from the text of the source: active = activity change below about -30%; inactive = the rest. The entries come from a sample that favours actives as a whole.
% is set by controls: 0 for no effect and ±100 for the full control effect.

D(1A) dopamine receptor (Homo sapiens), sequence (P21728 whole entry, looked up): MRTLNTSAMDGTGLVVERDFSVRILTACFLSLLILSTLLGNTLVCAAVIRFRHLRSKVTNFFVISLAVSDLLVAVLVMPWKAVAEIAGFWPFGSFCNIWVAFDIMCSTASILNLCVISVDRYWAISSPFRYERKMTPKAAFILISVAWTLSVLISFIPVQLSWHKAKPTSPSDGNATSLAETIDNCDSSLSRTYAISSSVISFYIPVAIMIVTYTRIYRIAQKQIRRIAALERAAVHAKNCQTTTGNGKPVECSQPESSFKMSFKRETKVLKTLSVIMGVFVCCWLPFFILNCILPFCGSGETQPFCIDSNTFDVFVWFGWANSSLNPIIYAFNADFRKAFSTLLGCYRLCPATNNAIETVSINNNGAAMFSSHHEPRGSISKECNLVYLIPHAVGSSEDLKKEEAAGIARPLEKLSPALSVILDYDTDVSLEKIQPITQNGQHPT

The assay has as its target D(1A) dopamine receptor (Homo sapiens) (UniProt P21728). Nature of the assay: Antagonist of Human D 1 Dopamine Receptor: qHTS. The settings on record: HEK293 TREx D1 cells, calcium flux, dopamine EC80; at 10 µM; active compounds read low. From the text:
Dopamine receptors (DARs) are involved in the etiology and/or therapy of a number of neuropsychiatric and endocrine disorders. For instance, all receptor-based antiparkinsonian drugs work via stimulating the […] DAR subtype whereas all FDA-approved antipsychotic agents are antagonists of this receptor. […] There are three different types of allosteric modulators that we are seeking, two of which will stimulate or augment receptor signaling, allosteric agonists and potentiators, while the third, allosteric antagonists, will attenuate receptor signaling. The present primary screening assay measures compound antagonism after an EC80 addition of dopamine by tracking calcium flux in a […], inducible Hek293 Trex D1 cell line. NIH Chemical Genomics Center [NCGC] NIH Molecular Libraries Probe Centers Network [MLPCN] MLPCN Grant: NS064831-01 Assay Submitter (PI): David Sibley
Freshly passaged cells are plated in 1536 well black, clear bottom plates at a density of 4000 cells/well in 3 ul of complete media containing 1x tetracycline inducer. After an overnight incubation at 30 C in 5% CO2, cells are loaded with 2 ul of the no wash Calcium Assay Kit (ABD Bioquest) and incubated at room temperature for 30 to 90 minutes. Agonist read: A 10 cycle (1 second/cycle) baseline measurement is taken and then the FDSS online 1536 pintool delivers 23 nl of compound library (as well as dopamine controls) to the plate. The plate is measured for kinetically at 1 cycle/sec for 180 seconds. Following the 180 second read, 1 ul of an EC80 (negative modulation assay) is delivered by an onboard pipette head. Measurements are taken kinetically for an additional 180 seconds.
A general note: Quantitative high-throughput screening tests each substance at several concentrations.
`Cc1ccc(S(=O)(=O)N2CCCc3cc(NS(=O)(=O)c4cc(C)ccc4C)ccc32)cc1`: the activity change, negative = inhibition was -3.71% (inactive). Then `Cn1c(CN2CCOCC2)nc2cc(NC(=O)c3ccc(Cl)cc3)ccc21`, with -2.81% (inactive). With `COc1ccccc1NC(=O)CCN1CCN(c2ccc(Cl)cc2)CC1` the figure was -41% (active). Then `Cc1cc(C)cc(NC(=O)CSc2nc3nccnc3c(=O)n2CCc2c[nH]c3ccccc23)c1`, with 1.93% (inactive); and `CCOC(=O)c1c(NC(=O)CSc2cn(CCNC(=O)c3cccc(C(F)(F)F)c3)c3ccccc23)sc2c1CCC2`, with -11.4% (inactive); and `CCN(CC)C(=O)CC(c1ccc2c(c1)OCO2)c1c(OC)cc(OC)c2c(-c3ccccc3)cc(=O)oc12` (centres undefined), with -44.6% (active).

Consider `COC(=O)c1sccc1NS(=O)(=O)c1ccc(F)cc1F`, for which the activity change, negative = inhibition is -12% (inactive).

`CCOCC(=O)NCc1ccc2c(c1)cc(C)n2C`: the activity change, negative = inhibition is -38.5% (active).

On to `COc1ccc(C2N=C(N)N=C(N)N2c2ccccc2)cc1OC` (centres undefined), for which the activity change, negative = inhibition is -44.6% (active). Then `COc1ccc(S(=O)(=O)n2nc(C)c(S(=O)(=O)N3CCCCCC3)c2C)cc1`, with 5.83% (inactive); and `CCc1cccc(NC(=O)c2cc(-c3ccccc3)n[nH]2)c1`, with -7.87% (inactive); and `COc1ccc(CCN2C(=O)N(c3cccc(OC)c3)C(=O)C2CC(=O)Nc2ccccc2)cc1` (centres undefined), with -1.1% (inactive). With `O=C(CC(c1cccs1)N1Cc2ccccc2C1=O)Nc1ccc(F)cc1F` (centres undefined) the figure was 4.94% (inactive); with `Cc1cc(/C=C2\SC(=Nc3ccc(N4CCOCC4)cc3)N(C)C2=O)c(C)n1-c1cccnc1`, -38% (active); with `Cc1ccsc1CN(C(=O)c1oc2ccc(Br)cc2c1C)C1CCS(=O)(=O)C1` (centres undefined), -12.9% (inactive). Consider `O=C(Nc1ccc2nc(SCCOc3ccccc3)sc2c1)c1ccco1`, for which the activity change, negative = inhibition is -3.21% (inactive).

Regarding `CC(C)CCNC(=O)CCNS(=O)(=O)c1ccc(Cl)cc1`, the activity change, negative = inhibition is -17.7% (inactive). `CCC1=Nc2cc(C(=O)NCCCN3CCOCC3)ccc2Sc2ccc(Br)cc21`: the activity change, negative = inhibition is 11% (inactive). Turning to `Cc1nc2nc(SCC(=O)N(Cc3ccccc3)C(C)C)nn2c(C)c1Cc1ccccc1Cl`, the activity change, negative = inhibition was -7.72% (inactive).

For `Cc1oc2cc(Br)c(O)c(Br)c2c1C(=O)c1ccccc1`, the activity change, negative = inhibition is -4.24% (inactive). For the compound `CCCCC(=O)Nc1nc(C)c(-c2csc(Nc3ccc(Cl)cc3)n2)s1`, the activity change, negative = inhibition is 103% (inactive).

On to `CCOc1cc(C2C(C(=O)OC)=C(C)NC3=C2C(=O)c2ccccc23)ccc1O` (centres undefined), for which the activity change, negative = inhibition was -1.02% (inactive). Then `CN1c2ccc(Cl)cc2-c2nc(SCC(=O)Nc3cc(F)ccc3F)ncc2S1(=O)=O`, with 24.7% (inactive); and `COC(=O)c1ccc(NC(=S)Nc2cccc(C)n2)cc1`, with -4.64% (inactive); and `COc1ccc(S(=O)(=O)Nc2cc3c(C(=O)OC(C)C)c(C)oc3c3ccccc23)cc1`, with -3.34% (inactive). Take `Cc1cccc(N2CCN(C(=O)c3cc4c(=O)oc5ccccc5c4s3)CC2C)c1` (centres undefined): the activity change, negative = inhibition was -15.4% (inactive).

Turning to `O=C(NCCc1ccc(Cl)cc1)c1ccc2nc(CCc3ccccc3)oc2c1`, the activity change, negative = inhibition is -1.03% (inactive). As to `COc1ccc(/C(O)=C2/C(=O)C(=O)N(CCCN(C)C)C2c2ccccc2)cc1OC` (centres undefined), the activity change, negative = inhibition was -33.2% (active). With `CC1CN(C(=O)N2CCC(C(=O)NCc3cccs3)CC2)c2ccccc2O1` (centres undefined) the figure was -3.92% (inactive); with `COc1ccc(CNc2nc(-c3ccc(Cl)cc3)nn2C(=O)c2ccccc2)cc1`, -0.876% (inactive).

Regarding `Cc1ccc(C(=O)NC2CCN(C#N)CC2)cc1`, the activity change, negative = inhibition is -16% (inactive). With `O=C(Nc1cccc(Cl)c1)Nc1ccccc1NS(=O)(=O)c1cccs1` the figure was -42.1% (active); with `N#CCC(=O)N/N=C/c1cn(Cc2ccc3ccccc3c2)c2ccccc12`, 16.1% (inactive); with `COc1ccc(-c2cnc(SCCNC(=O)c3ccc4c(c3)OCO4)[nH]2)cc1`, 1.65% (inactive). On to `COc1ccc(S(=O)(=O)N2CCN(C)CC2)c(C)c1`, for which the activity change, negative = inhibition is -0.84% (inactive). Take `CCn1nc(C)c(NC(=O)/C=C/c2ccc(OC)c(COc3ccc(Br)cc3)c2)c1C`: the activity change, negative = inhibition was -39.8% (active). `COc1cccc(NC(=S)N(Cc2ccc(C)cc2)Cc2ccccn2)c1`: the activity change, negative = inhibition was -4.38% (inactive). With `O=C(CCC(=O)N1CCCC1)Nc1ccc([N+](=O)[O-])cc1` the figure was 15.5% (inactive); with `CCOC(=O)c1ccc(NC2=CC(c3ccc(OCC)cc3)N(c3ccc(C(=O)OCC)cc3)C2=O)cc1` (centres undefined), -6.51% (inactive).

Take `CC1CCc2noc(NC(=O)c3ccc([N+](=O)[O-])cc3)c2C1` (centres undefined): the activity change, negative = inhibition was -19.9% (inactive). With `CCOc1ccc(NC(=O)N(CC(C)C)CC(C)C)cc1` the figure was -10.6% (inactive); with `COc1ccccc1NC(=O)CSc1oc(-c2ccco2)nc1S(=O)(=O)c1ccc(Br)cc1`, -50.6% (active). Then `COc1ccc(NC(=O)c2c(C)oc3c2CCCC3)cc1`, with -45.1% (active); and `COc1ccc(CCNC(=O)C(=O)NCc2ccccc2C)cc1OC`, with 3.05% (inactive).
